This is an account of results in PubChem BioAssay (Tox21).

Inconclusive results are not listed. The source made the active and inactive calls. Unless noted, calls come from the whole dose curve.

A short description of assay [1]: Nuclear factor erythroid 2-related factor 2/antioxidant responsive element (Nrf2/ARE) small molecule agonists: qHTS cell viability counter screen in human keratinocytes (AID 1919968; active = well fitted curve in the direction sought with a large enough effect in the repeat runs; an effect the other way counts as inactive or inconclusive; note: nearly all actives have a fitted effect of over 55% in size). A digest of the protocol:
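Measured as CellTiter-Fluor fluorescence, this readout tracks cytotoxicity in the same wells as the ARE-luciferase screen. HaCaT reporter cells (1,500/well) received compounds after a 5 h pre-incubation and were exposed for 23 h.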

Assay [2] is described as follows: Nuclear factor erythroid 2-related factor 2/antioxidant responsive element (Nrf2/ARE) small molecule agonists: luciferase reporter gene qHTS assay in human keratinocytes (AID 1919969). Note: nearly all actives have a fitted effect of over 35% in size. Background: In a reporter assay the amount or activity of a reporter protein is the signal.
Assay [3] addresses Gonadotropin-releasing hormone receptor (Homo sapiens) (UniProt P30968). Briefly: Human gonadotropin-releasing hormone receptor (GnRHR) small molecule agonists, calcium flux assay in GnRHR-HEK293 cells (AID 1920063). Note: nearly all actives have a fitted effect of over 35% in size. Note: potency is the fitted concentration of half-maximal effect. The method, boiled down:
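Fluorescence kinetics (480 nm excitation, 540 nm emission; 3 min, 1 s steps) report calcium mobilisation in human GnRHR-HEK293 cells in agonist mode. Dye incubation: 1 h, 37 C.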
On the technique in general: Calcium flux is commonly read through the fluorescence of an indicator in the cells.

For assay [4], the target named is KiSS-1 receptor (Homo sapiens) (UniProt Q969F8). Briefly: Human kisspeptin (KISS1R) small molecule agonists, calcium flux assay in KISS1R-HEK293 cells (AID 1920064; active = well fitted curve in the direction sought with a large enough effect in the repeat runs; an effect the other way counts as inactive or inconclusive). The method, boiled down: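 Measures KISS1R agonism through calcium-sensitive dye fluorescence in stably transfected HEK293 cells, read for 3 min after pin-tool compound delivery; 15-point titrations in triplicate.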

Assay [5] in a line: G protein-coupled receptor (GPCR) small molecule agonists, calcium flux assay: HEK293 wild type cell line counter screen (AID 1920065). A digest of the protocol:
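Readout: fluorescence at 480 nm excitation/540 nm emission, sampled at 1 s intervals for 3 min. Cells had been cultured 18 h, then dye-loaded 1 h at 37 C before compound or ATP addition.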

The target in assay [6] is Muscarinic acetylcholine receptor M1 (Homo sapiens) (UniProt P11229). As to the kind of experiment: Cholinergic receptor muscarinic 1 (CHRM1) small molecule antagonists, cell-based qHTS assay (AID 1963588). Note: nearly all actives have a fitted effect of over 40% in size. The method, boiled down:
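CHRM1-CHO calcium-flux assay, antagonist mode. Cells were seeded 18 h, dye-loaded 1 h at 37 C and given compound for 5 min at RT, then acetylcholine was added at 50nM. FDSS fluorescence was read 3 min; 15 concentrations, three runs.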
For orientation: qHTS replaces the single test concentration by a dilution series.

Assay [7] has the same target. Briefly: Cholinergic receptor muscarinic 1 (CHRM1) small molecule agonists, cell-based qHTS assay (AID 1963589). Note: nearly all actives have a fitted effect of over 35% in size. The method, boiled down: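 Each compound was tested at 15 concentrations across three independent runs on dye-loaded CHO cells stably expressing human CHRM1, reading intracellular calcium fluorescence kinetically at 1 sec intervals.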
For assay [8], the target named is D(2) dopamine receptor (Homo sapiens) (UniProt P14416). Briefly: Dopamine D2 receptor (DRD2) small molecule antagonists, cell-based qHTS assay (AID 1963595; active = well fitted inhibition curve with a large enough effect in the signal ratio in the repeat runs, with a control signal flat; the % refers to the signal ratio; note: potency is the fitted concentration of half-maximal effect). A digest of the protocol:
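Readout: HTRF cAMP, cAMP-d2 competing with cellular cAMP for anti-cAMP cryptate, read after 1 h. Cells: DRD2-HEK293. Conditions: 0.1 mM Ro20-1724, 12 nM quinpirole, 200 nM NKH477, 30 min RT.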

The nature of assay [9]: p53 small molecule agonists, cell-based qHTS assay with human liver microsomes (AID 1963577). The method, boiled down: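 Fluorescence of the beta-lactamase reporter in p53RE-bla cells, detected with LiveBLAzer substrate (2 h, room temperature, dark), served as the read-out after 16 h compound exposure at 37 C with human liver microsomes and NADPH, each 0.5 mg/mL final.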

Assay [10] is described as follows: p53 small molecule agonists, cell-based qHTS assay with rat liver microsomes (AID 1963578). A digest of the protocol: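 Cells carrying a p53 response element–beta-lactamase reporter were plated and rested 5 h, then dosed with compound in DMSO plus rat liver microsomes and NADPH, each at 0.5 mg/mL final. After 16 h at 37 C, LiveBLAzer substrate was added for 2 h.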

Assay [11] is described as follows: p53 small molecule agonists, cell-based qHTS assay with human liver microsomes: qHTS cell viability counter screen (AID 1963579). Note: nearly all actives have a fitted effect of over 45% in size. The method, boiled down:
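Cytotoxicity counter screen: p53RE-bla, 4,000 cells/well; 5 h settle, 37 C/5% CO2; cpd + HLM 0.5 mg/mL + NADPH 0.5 mg/mL (final); 16 h, 37 C; CellTiter-Glo, 30 min RT, luminescence.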

Assay [12] is described as follows: p53 small molecule agonists, cell-based qHTS assay with rat liver microsomes: qHTS cell viability counter screen (AID 1963580). Note: nearly all actives have a fitted effect of over 45% in size. The method, boiled down: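 HCT-116 p53RE-bla, 4,000 cells/well, 5 h pre-incubation; cpd + rat liver microsomes 0.5 mg/mL + NADPH 0.5 mg/mL (final); 16 h, 37 C; CellTiter-Glo, 30 min RT; luminescence.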
Assay [13] can be described thus: p53 small molecule agonists, cell-based qHTS assay: qHTS cell viability counter screen (AID 1963581). Note: nearly all actives have a fitted effect of over 45% in size. A digest of the protocol:
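In the same plates used for the p53 bla reporter, HCT-116 cells given compounds for 16 h at 37 C received CellTiter-Glo; luminescence was recorded 30 min later at room temperature.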

Assay [14] is described as follows: p53 small molecule agonists, cell-based qHTS assay (AID 1963582; active = well fitted activation curve with a large enough effect in the signal ratio in the repeat runs, not every such curve was filed as active; the % refers to the signal ratio). A digest of the protocol: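 Compounds are pin-transferred in DMSO onto p53RE-bla cells and incubated 16 h at 37 C. The B/G FRET beta-lactamase substrate is then applied for 2 h at RT and fluorescence recorded.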
Assay [15] concerns the target 5-hydroxytryptamine receptor 2A (Homo sapiens) (UniProt P28223). As to the kind of experiment: 5-hydroxytryptamine receptor 2A (HTR2A) small molecule agonists, cell-based qHTS assay (AID 1963587). Note: nearly all actives have a fitted effect of over 30% in size. The method, boiled down: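 Kinetic calcium-flux fluorescence (2 min, 1 sec intervals) after compound addition in agonist mode. HTR2A-CHO cells were cultured 18 h, then dye-loaded 1 h at 37 C.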

Assay [16] can be described thus: cAMP Responsive Elements (CRE) small molecule agonists, cell-based qHTS assay (AID 1963590). A digest of the protocol: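 Cell line: CRE-bla HEK 293T; medium DMEM/10% dialyzed FBS/0.1 mM NEAA/1 mM pyruvate/25 mM HEPES; 3 h compound exposure; beta-lactamase FRET readout after 2 h substrate loading at RT.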
A short description of assay [17]: cAMP Responsive Elements (CRE) small molecule antagonists, cell-based qHTS assay (AID 1963591; active = well fitted inhibition curve with a large enough effect in the signal ratio in the repeat runs, not every such curve was filed as active; the % refers to the signal ratio). The method, boiled down: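 Inhibition of NKH477-driven (0.25 uM final) CRE-beta-lactamase signal in HEK293T cells, 3 h compound exposure at 37 °C, detected by FRET substrate fluorescence.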
Assay [18] deals with Beta-2 adrenergic receptor (Homo sapiens) (UniProt P07550). As to the kind of experiment: Adrenergic beta2 receptor (ADRB2) small molecule antagonists, cell-based qHTS assay (AID 1963592). Note: series mostly up to about 92 µM; nearly all actives have a fitted effect of over 50% in size. A digest of the protocol:
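Cells (CHO, stable ADRB2 overexpression) incubated 18-20hr at 37C; compounds added from DMSO; agonist mix (1nM isoproterenol, 100uM IBMX, 25uM Ro-20-1724) added; 0.5hr RT; d2-cAMP and anti-cAMP-cryptate added; 1hr RT; 665/615 nm read.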

Assay [19] concerns the target D(2) dopamine receptor (Homo sapiens) (UniProt P14416). As to the kind of experiment: Dopamine D2 receptor (DRD2) small molecule agonists, cell-based qHTS assay (AID 1963594). Note: nearly all actives have a fitted effect of over 35% in size. A digest of the protocol:
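cAMP accumulation in DRD2-HEK293 cells measured by HTRF after 1 h detection; compounds added 10 min before NKH477 (200nM […]) forskolin-analogue stimulation, 30 min at room temperature, with Ro20-1724 present at 0.1 mM final.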

The target of assay [20] is 5-hydroxytryptamine receptor 2A (Homo sapiens) (UniProt P28223). Briefly: 5-hydroxytryptamine receptor 2A (HTR2A) small molecule antagonists, cell-based qHTS assay (AID 1963586). Note: nearly all actives have a fitted effect of over 45% in size. A digest of the protocol: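 Antagonist-mode intracellular calcium assay: DOI (4 nM) added after 5 min compound pre-incubation at room temperature to dye-loaded HTR2A-CHO cells. Fluorescence followed for 3 min, sampled every second.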
Chain of 5-hydroxytryptamine receptor 2A (Homo sapiens) (P28223 whole entry, looked up): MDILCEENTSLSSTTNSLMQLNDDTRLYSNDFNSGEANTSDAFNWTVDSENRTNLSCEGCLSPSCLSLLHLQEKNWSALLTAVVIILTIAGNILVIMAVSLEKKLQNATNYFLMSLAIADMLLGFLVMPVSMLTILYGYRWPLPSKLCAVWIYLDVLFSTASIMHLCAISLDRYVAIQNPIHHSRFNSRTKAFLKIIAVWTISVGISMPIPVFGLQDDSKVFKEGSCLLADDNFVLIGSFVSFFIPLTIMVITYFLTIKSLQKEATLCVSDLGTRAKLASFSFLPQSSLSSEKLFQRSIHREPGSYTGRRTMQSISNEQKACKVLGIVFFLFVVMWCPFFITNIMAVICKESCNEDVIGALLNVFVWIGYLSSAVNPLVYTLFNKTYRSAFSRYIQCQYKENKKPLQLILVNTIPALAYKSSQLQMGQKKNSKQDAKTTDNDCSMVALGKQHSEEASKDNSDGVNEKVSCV

Chain of KiSS-1 receptor (Homo sapiens) (Q969F8 whole entry, looked up): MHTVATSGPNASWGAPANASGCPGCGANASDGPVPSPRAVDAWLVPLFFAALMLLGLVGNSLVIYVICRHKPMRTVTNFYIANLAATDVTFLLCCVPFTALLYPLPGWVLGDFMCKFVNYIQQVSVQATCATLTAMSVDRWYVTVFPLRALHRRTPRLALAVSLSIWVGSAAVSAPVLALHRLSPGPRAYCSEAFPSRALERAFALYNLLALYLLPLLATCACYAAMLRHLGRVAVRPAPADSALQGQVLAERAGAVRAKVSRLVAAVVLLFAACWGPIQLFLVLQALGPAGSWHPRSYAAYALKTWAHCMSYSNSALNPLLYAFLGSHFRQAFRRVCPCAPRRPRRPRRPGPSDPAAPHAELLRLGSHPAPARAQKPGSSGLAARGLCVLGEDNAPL
Chain of Muscarinic acetylcholine receptor M1 (Homo sapiens) (P11229 whole entry, looked up): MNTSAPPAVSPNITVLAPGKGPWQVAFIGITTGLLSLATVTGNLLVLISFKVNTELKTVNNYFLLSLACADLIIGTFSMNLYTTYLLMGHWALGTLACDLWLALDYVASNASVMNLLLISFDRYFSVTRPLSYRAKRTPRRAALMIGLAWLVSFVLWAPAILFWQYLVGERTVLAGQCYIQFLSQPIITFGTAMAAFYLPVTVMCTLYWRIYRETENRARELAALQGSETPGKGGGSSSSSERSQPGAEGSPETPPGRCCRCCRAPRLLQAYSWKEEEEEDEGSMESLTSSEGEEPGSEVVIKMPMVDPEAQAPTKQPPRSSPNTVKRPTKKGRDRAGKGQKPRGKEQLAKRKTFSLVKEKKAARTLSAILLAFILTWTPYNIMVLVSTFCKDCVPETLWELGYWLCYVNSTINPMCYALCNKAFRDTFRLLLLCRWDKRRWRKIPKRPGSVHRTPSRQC
Chain of Beta-2 adrenergic receptor (Homo sapiens) (P07550 whole entry, looked up): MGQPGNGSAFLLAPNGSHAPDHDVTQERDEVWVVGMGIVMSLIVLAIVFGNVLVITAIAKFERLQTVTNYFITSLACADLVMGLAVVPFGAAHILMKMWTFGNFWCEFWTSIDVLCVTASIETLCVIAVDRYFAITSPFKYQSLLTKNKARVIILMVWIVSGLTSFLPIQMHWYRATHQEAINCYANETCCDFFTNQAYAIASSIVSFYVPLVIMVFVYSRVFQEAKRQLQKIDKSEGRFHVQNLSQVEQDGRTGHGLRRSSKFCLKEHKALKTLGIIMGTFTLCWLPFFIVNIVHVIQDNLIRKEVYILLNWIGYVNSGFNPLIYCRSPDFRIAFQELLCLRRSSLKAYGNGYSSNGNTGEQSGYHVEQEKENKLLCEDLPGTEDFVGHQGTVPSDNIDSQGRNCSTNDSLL
Chain of Gonadotropin-releasing hormone receptor (Homo sapiens) (P30968 whole entry, looked up): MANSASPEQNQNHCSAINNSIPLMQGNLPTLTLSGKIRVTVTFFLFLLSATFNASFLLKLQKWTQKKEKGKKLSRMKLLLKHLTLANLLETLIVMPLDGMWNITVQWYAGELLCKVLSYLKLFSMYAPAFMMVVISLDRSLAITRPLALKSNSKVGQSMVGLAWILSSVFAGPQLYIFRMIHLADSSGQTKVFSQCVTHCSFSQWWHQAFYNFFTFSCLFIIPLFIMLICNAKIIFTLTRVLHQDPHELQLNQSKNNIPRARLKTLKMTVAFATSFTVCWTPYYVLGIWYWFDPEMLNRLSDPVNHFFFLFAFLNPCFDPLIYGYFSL
Chain of D(2) dopamine receptor (Homo sapiens) (P14416 whole entry, looked up): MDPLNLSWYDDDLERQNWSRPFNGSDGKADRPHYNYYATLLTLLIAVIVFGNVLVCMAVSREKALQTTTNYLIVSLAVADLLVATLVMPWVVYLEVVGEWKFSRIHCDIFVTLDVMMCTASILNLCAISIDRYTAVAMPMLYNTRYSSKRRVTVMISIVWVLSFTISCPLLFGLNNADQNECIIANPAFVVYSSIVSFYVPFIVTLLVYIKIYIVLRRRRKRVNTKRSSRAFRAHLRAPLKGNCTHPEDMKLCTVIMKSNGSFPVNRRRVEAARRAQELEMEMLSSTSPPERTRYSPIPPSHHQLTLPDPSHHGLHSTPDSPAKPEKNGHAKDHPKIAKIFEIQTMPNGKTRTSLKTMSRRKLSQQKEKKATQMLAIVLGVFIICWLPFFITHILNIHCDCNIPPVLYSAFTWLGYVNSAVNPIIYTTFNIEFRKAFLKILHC

In the case of `CC(Cc1ccc(O)cc1)NCC(O)c1cc(O)cc(O)c1` (stereo unspecified), the Potency entry in assay [1], in [2], in assay [4], in assay [5], in assay [6] and in [7] was “inactive” in each case. The Potency in assay [3] is 33.8 nM (active); in [8], 5960 nM (active).
For `Cc1nc(N)nc(N)n1`, the Potency entry in [1], in [2], in assay [3], in assay [4], in assay [9] and in [10] was “inactive” throughout. Also, the Potency entry in assay [11], in [12], in [13], in [14], in assay [15] and in assay [6] was “inactive” each time. Moreover, the Potency entry in [7], in assay [16], in [17], in [18] and in [19] was “inactive” in each case.
In the case of `CC(Oc1cccc(Cl)c1)C(=O)O` (stereo unspecified), the Potency result in assay [1], in assay [2], in assay [3], in assay [4], in assay [9] and in [10] was “inactive” throughout. Moreover, the Potency entry in [12], in assay [13], in [14], in [20], in assay [15] and in assay [6] was “inactive” in each case. Moreover, the Potency result in assay [7], in assay [17], in [18] and in assay [19] was “inactive” each time.
For `CC(C)(C#N)C(C)(C)C#N`, the Potency entry in assay [1], in assay [2], in assay [3], in [4], in assay [9] and in assay [10] was “inactive” in each case. Further, the Potency entry in [11], in assay [12], in assay [13], in assay [20], in [15] and in assay [6] was “inactive” each time. Moreover, the Potency entry in [7], in assay [16], in assay [17], in assay [18], in [19] and in assay [8] was “inactive” throughout.
For `CC(C)(OO)c1ccccc1`, the Potency result in [1], in assay [2], in [3], in assay [4], in [10] and in assay [12] was “inactive” each time. Further, the Potency result in [13], in [14], in assay [20], in [15], in assay [6] and in assay [7] was “inactive” throughout. Also, the Potency result in [16], in [17], in assay [18] and in assay [8] was “inactive” each time.
For `C[C@]12CC[C@H]3[C@@H](CCC4=CC(=O)CC[C@@]43C)[C@@H]1CC[C@@H]2C(=O)O`, the Potency entry in assay [1], in assay [2], in [3], in assay [4], in assay [9] and in assay [10] was “inactive” throughout. Besides, the Potency entry in [11], in [12], in assay [13], in [14], in [20] and in assay [15] was “inactive” each time. For the same compound, the Potency result in assay [7], in [18] and in assay [8] was “inactive” in each case.
In the case of `CC1Sc2c(C(=O)O)c(=O)c3cc(F)c(N4CCNCC4)cc3n21` (stereo unspecified), the Potency entry in assay [1], in [2], in assay [3], in assay [4], in assay [9] and in assay [10] was “inactive” in each case. In addition, the Potency result in assay [12], in [13], in assay [14], in [20], in assay [15] and in [6] was “inactive” in each case. The Potency result in assay [8] is “inactive”.
Consider `CCOP(=S)(OCC)Oc1cc(-c2ccccc2)on1`, for which the Potency entry in assay [1], in assay [2], in assay [3], in assay [4], in assay [5] and in [13] was “inactive” in each case. The Potency entry in assay [14], in assay [20], in [15], in [6], in [18] and in assay [19] was “inactive” in each case. Further, the Potency result in assay [8] was “inactive”.
